Measured values: the supplement of paper PMC10515830
Structures can show the parent of a compound that is named as a salt.

Columns and labels:
Conditions in all cases: 10 µM; exposure time 6 h
[1] = tested on: Danio rerio larvae (5 dpf); assay: difference in excitability vs DMSO (percentage points); higher = more excitable than DMSO
How it was run: (§1)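 In 96-well plates, 48 wild-type zebrafish larvae aged 5 dpf per compound received 100 µL egg water with library compound at 10 µM final for 6 h. Three hours into this, a 3-h programme of moving lines and 100 ms, 400Hz tones ran at 28.5 ℃ while plates were photographed every 6 s. Z-LaP Tracker scored the behaviours, and each is given as the compound mean minus the vehicle control mean in percentage points.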

[2] = tested on: Danio rerio larvae (5 dpf); assay: difference in startle response vs DMSO (percentage points); higher = stronger startle than DMSO
How it was run: as §1

[3] = tested on: Danio rerio larvae (5 dpf); assay: difference in activity during first hour vs DMSO (percentage points); higher = more activity than DMSO
How it was run: as §1

[4] = tested on: Danio rerio larvae (5 dpf); assay: difference in habituation to acoustic stimuli vs DMSO (percentage points); higher = more habituation than DMSO
How it was run: as §1

[5] = tested on: Danio rerio larvae (5 dpf); assay: difference in combined optomotor response to red, green and blue moving lines vs DMSO (percentage points); higher = stronger optomotor response than DMSO
How it was run: as §1

| SMILES | difference in excitability [1] | difference in startle response [2] | difference in activity during first hour [3] | difference in habituation to acoustic stimuli [4] | difference [5] |
| --- | --- | --- | --- | --- | --- |
| COc1cc2nc(N3CCN(C(=O)C4COc5ccccc5O4)CC3)nc(N)c2cc1OC (stereo not given) [Doxazosin (mesylate)] | 25 | 8.69 | 7.65 | -8.22 | -5.73 |
| CCCc1cc(=O)[nH]c(=S)[nH]1 [Propylthiouracil] | 7.08 | 1.86 | 3.37 | -0.81 | 1.84 |
| CCCCCCCC(=O)N[C@H](CN1CCCC1)[C@H](O)c1ccc2c(c1)OCCO2 [Eliglustat (hemitartrate)] | 10.1 | -3.5 | 7.49 | 7.96 | 7.51 |
| CCN1CCN(Cc2ccc(Nc3ncc(F)c(-c4cc(F)c5nc(C)n(C(C)C)c5c4)n3)nc2)CC1 | 21.9 | 1.59 | -3.04 | 0.786 | 2.57 |
| CCCSc1nc(N[C@@H]2C[C@H]2c2ccc(F)c(F)c2)c2nnn([C@@H]3C[C@H](OCCO)[C@@H](O)[C@H]3O)c2n1 [Ticagrelor] | 4.33 | 1.19 | 2.64 | 1.79 | 9.27 |
| NS(=O)(=O)c1cc(C(=O)O)c(NCc2ccco2)cc1Cl [Furosemide] | 6.1 | -2.57 | 12 | -0.166 | 8.19 |
| CC(C)(C)c1cc(C(C)(C)C)c(NC(=O)c2c[nH]c3ccccc3c2=O)cc1O [Ivacaftor] | 2 | -4.58 | -10 | -2.59 | 5.49 |
| Nc1ccc(S(N)(=O)=O)cc1 [Sulfanilamide] | 11.8 | -3.25 | 6.97 | -1.65 | 3.13 |
| CC(=O)NO [Acetohydroxamic Acid] | 12 | 9 | -12.9 | 3.36 | -4.35 |
| NC[C@H]1O[C@H](O[C@H]2[C@H](O)[C@@H](O[C@H]3O[C@H](CO)[C@@H](O)[C@H](N)[C@H]3O)[C@H](N)C[C@@H]2N)[C@H](N)C[C@@H]1O [Tobramycin] | 25.5 | -1.65 | -2.18 | 4.43 | -2.09 |
| CN(CCOc1ccc(NS(C)(=O)=O)cc1)CCc1ccc(NS(C)(=O)=O)cc1 [Dofetilide] | -1.01 | -4.06 | 7.17 | 7 | 7.94 |
| CN1[C@@H]2CC[C@H]1C[C@@H](OC(c1ccccc1)c1ccccc1)C2 [Benztropine (mesylate)] | -5.24 | -9.21 | 27.7 | -9.38 | -1.29 |
| CC(C[N+](C)(C)C)OC(N)=O (stereo not given) [Bethanechol (chloride)] | 1.05 | -0.356 | -9.77 | 0.388 | -6.5 |
| CCOc1nc2cccc(C(=O)OC(C)OC(=O)OC3CCCCC3)c2n1Cc1ccc(-c2ccccc2-c2nn[nH]n2)cc1 (stereo not given) [Candesartan Cilexetil] | 12.4 | -6.23 | -2.86 | -2.83 | -2.76 |
| C[C@@H]1NC(=O)[C@@H](N)CNC(=O)[C@H](C2CCNC(=N)N2)NC(=O)/C(=C/NC(N)=O)NC(=O)[C@H](CNC(=O)CC(N)CCCN)NC1=O.N=C1NCC[C@H]([C@@H]2NC(=O)/C(=C/NC(N)=O)NC(=O)[C@H](CNC(=O)C[C@@H](N)CCCN)NC(=O)[C@H](CO)NC(=O)[C@@H](N)CNC2=O)N1 [Capreomycin (sulfate)] | 19.5 | 3.05 | -0.814 | 2.2 | 3.54 |
| CCC(=O)NC[C@@H]1C[C@H]1c1cccc2c1CCO2 [Tasimelteon] | 25 | 6.9 | -17.9 | -3.17 | 11.5 |
| C[C@@H]1C[C@H]2[C@@H]3CCC4=CC(=O)C=C[C@]4(C)[C@@]3(Cl)[C@@H](O)C[C@]2(C)[C@@]1(OC(=O)c1ccco1)C(=O)CCl [Mometasone Furoate] | 11.9 | 0.167 | 1.33 | 0.89 | 3.46 |
| COc1ccc2[nH]c([S@@+]([O-])Cc3ncc(C)c(OC)c3C)nc2c1 [Esomeprazole Magnesium] | 8.33 | 7.11 | 4.64 | -0.745 | 5.95 |
| N#Cc1cc(NC(=O)C(=O)O)c(Cl)c(NC(=O)C(=O)O)c1 [Lodoxamide] | 4.92 | 3.04 | -7.99 | 1.72 | 1.61 |
| CO/N=C(\C(=O)N[C@@H]1C(=O)N2C(C(=O)O)=C(COC(N)=O)CS[C@H]12)c1ccco1 [Cefuroxime (sodium salt)] | 21.1 | 5.54 | -6.92 | 2.43 | 10.9 |
| Nc1ccn([C@@H]2O[C@H](CO)[C@@H](O)[C@@H]2O)c(=O)n1 [Cytarabine] | 1.17 | -0.992 | -3.96 | -4.77 | 3.66 |
| C[C@H]1c2cccc(O)c2C(=O)C2=C(O)[C@]3(O)C(=O)C(C(N)=O)=C(O)[C@@H](N(C)C)[C@@H]3[C@@H](O)[C@@H]21 [Doxycycline (hyclate)] | 12.8 | 3.11 | 5.72 | 7.01 | -0.304 |
| CCCN(CCC)S(=O)(=O)c1ccc(C(=O)O)cc1 [Probenecid] | -3.91 | 4.06 | 8.09 | 3.84 | 9.2 |
| CON(C)Cc1ccc(O)c2c1C[C@H]1C[C@H]3[C@H](N(C)C)C(=O)C(C(N)=O)=C(O)[C@@]3(O)C(=O)C1=C2O | -1.28 | -2.07 | 7.53 | 4.95 | 0.0321 |
| OCCN(CCO)c1nc(N2CCCCC2)c2nc(N(CCO)CCO)nc(N3CCCCC3)c2n1 [Dipyridamole] | 1.25 | 3.31 | 10.2 | -3.82 | 6.89 |

| SMILES | difference in excitability [1] | difference in startle response [2] | difference in activity during first hour [3] | difference in habituation to acoustic stimuli [4] | difference [5] |
| --- | --- | --- | --- | --- | --- |
| N#C[C@@H]1C[C@@H]2C[C@@H]2N1C(=O)[C@@H](N)C12CC3CC(CC(O)(C3)C1)C2 [Saxagliptin (hydrochloride)] | 4.61 | -1.75 | 11.5 | 5.75 | 2.16 |
| CN(C)[C@@H]1C(O)=C(C(N)=O)C(=O)[C@@]2(O)C(O)=C3C(=O)c4c(O)ccc(Cl)c4[C@@H](O)[C@H]3C[C@@H]12 [Demeclocycline (hydrochloride)] | 12.9 | -2.29 | 4.59 | 7.81 | 2.94 |
| Brc1c(NC2=NCCN2)ccc2nccnc12 [Brimonidine (tartrate)] | -0.928 | -0.293 | -14.2 | 3.89 | 10.9 |
| Cc1cccc(CN2CCN(C(c3ccccc3)c3ccc(Cl)cc3)CC2)c1 (stereo not given) [Meclizine (hydrochloride)] | 6.31 | -8.4 | 21.1 | -9.92 | -14.3 |
| O=C(NCC1CCCCN1)c1cc(OCC(F)(F)F)ccc1OCC(F)(F)F (stereo not given) [Flecainide (acetate)] | 6.44 | -12.4 | -19.1 | -11 | -18.8 |
| C=C1/C(=C\C=C2/CCC[C@]3(C)[C@@H]([C@H](C)/C=C/[C@@H](O)C4CC4)CC[C@@H]23)C[C@@H](O)C[C@@H]1O [Calcipotriol (hydrate)] | 15.4 | -5.26 | 0.435 | -0.975 | 5.42 |
| COCCOC(=O)C1=C(C)NC(C)=C(C(=O)OC(C)C)C1c1cccc([N+](=O)[O-])c1 (stereo not given) [Nimodipine] | 7.48 | -6.36 | 11.8 | -10.8 | -14.5 |
| Clc1ccc(CO/N=C(\Cn2ccnc2)c2ccc(Cl)cc2Cl)c(Cl)c1 [Oxiconazole (nitrate)] | 5.37 | -6.72 | -22.9 | -11 | -17.3 |
| CN(C)C(=O)N[C@H]1CC[C@H](CCN2CCN(c3cccc(Cl)c3Cl)CC2)CC1 [Cariprazine (hydrochloride)] | 11.3 | -2.66 | -2.12 | -3.39 | -1.22 |
| C#C[C@]1(O)CC[C@H]2[C@@H]3CCC4=CCCC[C@@H]4[C@H]3C(=C)C[C@@]21CC [Desogestrel] | 16.3 | -10.3 | 30.8 | -6.42 | -15.3 |
| CCNC(=O)CCC/C=C\C[C@@H]1[C@@H](/C=C/[C@@H](O)CCc2ccccc2)[C@H](O)C[C@@H]1O [17-phenyl trinor Prostaglandin F2α ethyl amide] | 12.5 | -5.26 | 14.8 | -0.264 | 7.13 |
| Cc1ccc(=O)n(-c2ccccc2)c1 [Pirfenidone] | -2.03 | 3.37 | 0.0618 | 2.62 | 8.23 |
| C/C(O)=C(\C#N)C(=O)Nc1ccc(C(F)(F)F)cc1 | 5.48 | 1.5 | -4.86 | 6.45 | 3.09 |
| C#CCN[C@@H]1CCc2ccccc21 [Rasagiline] | 3.5 | 1.96 | 10.2 | 4.46 | 6.27 |
| CCC[C@H](N[C@@H](C)C(=O)N1[C@H](C(=O)O)C[C@@H]2CCCC[C@@H]21)C(=O)OCC [Perindopril] | 1.68 | 3.45 | 15 | -4.9 | 1.2 |
| O=C(c1ccc(F)c(F)c1Nc1ccc(I)cc1F)N1CC(O)([C@@H]2CCCCN2)C1 [Cobimetinib] | 22.7 | -2.69 | 0.0371 | 0.214 | 2.37 |
| CC(C)NCC(O)c1cc(O)cc(O)c1 (stereo not given) [Metaproterenol (hemisulfate)] | 3.08 | 0.666 | 26.4 | -8.48 | 1.44 |
| O=C(O)CSc1nnc(Br)n1-c1ccc(C2CC2)c2ccccc12 [Lesinurad] | 1.61 | 2.63 | 12.5 | -0.00375 | 2.41 |
| NC(=O)OCC(COC(N)=O)c1ccccc1 [Felbamate] | -5.58 | 2.01 | 9.63 | -0.648 | 2.98 |
| Cn1cnc([N+](=O)[O-])c1Sc1ncnc2[nH]cnc12 [Azathioprine] | -3.13 | 3.25 | -3.18 | 4.62 | 1.19 |
| CC(C)NCC(O)COc1ccc(CC(N)=O)cc1 (racemic) [(±)-Atenolol] | 3.98 | -0.206 | 8.47 | 1.78 | 1.82 |
| Cc1cccc(C)c1OCC(C)N (stereo not given) [Mexiletine (hydrochloride)] | 9.5 | 1.48 | -2.5 | -10.3 | 1.04 |
| COc1cc([C@@H]2c3cc4c(cc3[C@@H](O[C@@H]3O[C@@H]5CO[C@@H](C)O[C@H]5[C@H](O)[C@H]3O)[C@H]3COC(=O)[C@H]23)OCO4)cc(OC)c1O [Etoposide] | -3.42 | 2.1 | -5.75 | 2.55 | -5.33 |
| CC(=O)O[C@H]1C[C@@H]2CC[C@@H]3[C@H](CC[C@@]4(C)[C@H]3C[C@H]([N+]3(C)CCCCC3)[C@@H]4OC(C)=O)[C@@]2(C)C[C@@H]1N1CCCCC1 [Vecuronium (bromide)] | 11.8 | -0.798 | -6.01 | 3.25 | -1.83 |
